Data reported in PubChem BioAssay AID743143 (Broad Institute, 2013).
Results with a measured potency or affinity are listed apart. Calls of active or inactive are those of the source.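 The calls were made as follows: active = falling signal curve whose fitted half-maximal dose lies at or below the top valid tested dose; inconclusive = flat fit showing 30 to 70% loss, or poor fit; inactive = rising signal, flat within 30%, or half-maximal dose above top.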

Assay: HepG2 cell cytotoxicity, dose response, cytotoxicity control, ATP luminescence, dry powder, Set4 (AID 743143)
Conditions: HepG2 viability, CellTiter-Glo ATP luminescence, 72 h; series mostly up to 26 µM

| Compound | outcome |
| --- | --- |
| CC(NC(=O)CCNC(=O)c1ccc(Cl)cc1)c1ccc2c(c1)OCO2 (stereo not drawn) | inactive |
| O=C(CCNC(=O)c1ccc(Cl)cc1)N[C@@H]1CCc2ccccc21 | inactive |
| CC(NC(=O)C1CCCN(C(=O)c2ccc(Cl)cc2)C1)c1ccccc1 (stereo not drawn) | inactive |
| CC(C)(C)OC(=O)NCCC(=O)N[C@@H]1CCCc2ccccc21 | inactive |
| O=C(NC1CCOc2ccccc21)C1CCCN(C(=O)c2ccc(Cl)cc2)C1 (stereo not drawn) | inactive |
| Cc1cccc(C(=O)NCCC(=O)NC2CCCc3ccccc32)c1 (stereo not drawn) | inactive |
| CC(CC(=O)N(C)C1CCCc2ccccc21)NC(=O)c1ccccc1 (stereo not drawn) | inactive |
| O=C(CCNC(=O)c1ccc(F)cc1)N[C@@H]1CCCc2ccccc21 | inactive |
| CC(NC(=O)CCNC(=O)c1ccc(Cl)cc1)c1ccc(F)cc1 (stereo not drawn) | inactive |
| O=C(CCNC(=O)c1ccc(C(F)(F)F)cc1)N[C@@H]1CCCc2ccccc21 | inactive |
| O=C(CCNC(=O)c1cccc(Cl)c1)N[C@@H]1CCCc2ccccc21 | inactive |
| Cc1ccc(C(=O)NCCC(=O)N[C@@H]2CCCc3ccccc32)cc1 | inactive |
| CN(C(=O)CCNC(=O)c1ccc(F)cc1F)C1CCCc2ccccc21 (stereo not drawn) | inactive |
| NCCC(=O)N[C@@H]1CCCc2ccccc21 | inactive |
| O=C(CCCNC(=O)c1ccc(OC(F)(F)F)cc1)N[C@@H]1CCCc2ccccc21 | inactive |
| N#Cc1ccc(C(=O)NCCC(=O)N[C@@H]2CCCc3ccccc32)cc1 | inactive |
| O=C(CCNC(=O)c1ccccc1Cl)NC1CCCc2ccccc21 (stereo not drawn) | inactive |
| COc1ccccc1C(C)NC(=O)CCNC(=O)c1ccc(Cl)cc1 (stereo not drawn) | inactive |
